Among the data in PubChem BioAssay (NCI) are growth values, retold here.

Assay in all cases: NCI-60 one-dose screen, 48 h (100 = growth as untreated, 0 = no growth, -100 = all killed)
Common to all, as to conditions: 10 µM unless noted

Assay [1] deals with NCI-H23 lung.
The test system of assay [2] is NCI-H226 lung.
Assay [3] has as its system NCI-H322M lung.
In assay [4] the test system is HOP-62 NSCLC.
Assay [5] deals with NCI-H460 lung.
Assay [6] relates to HOP-92 NSCLC.
For assay [7], the system named is NCI-H522 lung.
Assay [8] relates to A549/ATCC NSCLC.
In assay [9] the test system is 786-0 renal.
The test system of assay [10] is COLO 205 colon.

Compounds without any hit were thinned out: in the full panel of roughly 83,000, 20% have a hit.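 Each cell line was grown in a 96-well plate and treated with one concentration of compound for 48 hours. Values below 10 were considered active.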 Values without a mark were called inactive. The source made the active and inactive calls.

Regarding `Cc1cc(N2CCCCCC2)nc(NC2CCCC(Nc3ccnc4cc(Cl)ccc34)C2)n1` (stereo not given), the growth in assay [1] is -50.8% (active); in [2], -61.3% (active); in assay [3], -70.9% (active); in assay [4], -83% (active); in [5] it was -82.2% (active); in assay [6], -82% (active). The growth in [7] is -72% (active); in assay [8], -68.3% (active); in assay [9] it was -96.3% (active); in assay [10], -80.1% (active).
In the case of `Cc1ncc(C(=O)Nc2ccc(CN3CCN(C)CC3)c(C(F)(F)F)c2)cc1C#Cc1cnc2cccnn12`, the growth in [1] was -38.4% (active); in assay [2], -56.8% (active); in [3], -1.83% (active); in [4] it was 4.59% (active); in assay [5], -53.1% (active); in assay [6], -4.77% (active). Also, the growth is -18.9% (active) in [7], -2.38% (active) in [8], 1.06% (active) in assay [9] and -41.5% (active) in [10].
With `COc1cc(-c2nn(-c3ccc(Br)cc3)cc2C(=O)O)ccc1O`, the growth in assay [1] is 89.5%; in assay [2], 91.7%; in assay [3] it was 95.3%; in assay [4], 96.3%; in assay [5], 103%; in [6] it was 94.5%. In addition, the growth was 67.7% in [7], 105% in assay [8], 97.6% in assay [9] and 109% in assay [10].
`CC[C@]1(O)C[C@@H]2CN(CCc3c([nH]c4ccccc34)[C@@](C(=O)OC)(c3cc4c(cc3OC)N(C)[C@H]3[C@@](O)(C(N)=O)[C@H](O)[C@]5(CC)[C@@H]6C[C@@H]6CN6CC[C@]43[C@@H]65)C2)C1`: the growth in [1] is 32.7%; in [2], 44.2%; in assay [3] it was 55.4%; in [4], 24.1%; in assay [5], 8.06% (active); in assay [6], 19.3%. Besides, the growth was -32.3% (active) in assay [7], 12.7% in [8], 18% in [9] and -44.3% (active) in assay [10].
As for `Cn1cc(-c2nonc2-c2cn(C)c3ccc(F)cc23)c2cc(F)ccc21`, the growth is 67.6% in [1]; 51.3% in assay [2]; 97.3% in assay [3]; 45.6% in assay [4]; 49.9% in assay [5]; 66% in assay [6]. For the same compound, the growth in assay [7] was 22%; in assay [8] it was 47.9%; in assay [9], 85.7%; in [10] it was 62.4%.
With `COc1cc(/C=C/c2cc(/C=C/c3ccc(O)c(OC)c3)n(-c3c(C)cccc3C)c(=O)n2)ccc1O`, the growth in [1] is 2.99% (active); in assay [2], 4.63% (active); in assay [3], 15.9%; in assay [4], -2.09% (active); in assay [5], 7.91% (active); in assay [6], -3.15% (active). Moreover, the growth is -10.2% (active) in assay [7], 2.96% (active) in assay [8], 12.6% in assay [9] and -40.9% (active) in [10].
For `CC(C)CSc1nc(N)nc2c1ncn2C1OC(CO)C(O)C1O` (stereo not given), the growth in assay [1] is 106%; in assay [2], 101%; in [3] it was 101%; in assay [4], 95.2%; in assay [5], 104%; in assay [6] it was 147%. The growth is 92.6% in assay [7], 102% in [8], 121% in assay [9] and 101% in assay [10].
In the case of `O=C1c2cc3c(cc2-c2c1c1ccc(F)cc1c(=O)n2CCCNCCO)OCO3`, the growth in assay [1] is -57.3% (active); in assay [2], -60.1% (active); in assay [3], -33.3% (active); in assay [4], -48.9% (active); in assay [5] it was -36.8% (active); in assay [6], 2.28% (active). Further, the growth in assay [7] was -53.9% (active); in [8], -74.4% (active); in assay [9], -84.8% (active); in assay [10] it was -66.5% (active).
For the compound `O=C(O)c1ccc(N=CC(=O)c2ccc(-c3ccccc3)cc2)cc1`, the growth in assay [1] is 93.6%; in [2], 83.9%; in assay [3] it was 105%; in assay [4] it was 103%; in [5], 104%; in assay [6], 84.2%. The growth in assay [7] was 87.2%; in assay [8], 92.1%; in [9] it was 104%; in [10] it was 111%.
`Cc1cc2nc3[nH]c4ccccc4c3nc2cc1C`: the growth was 99.6% in [1]; 96.1% in [2]; 98.7% in [3]; 94.2% in assay [4]; 93.8% in assay [5]; 67.2% in [6]. The growth was 94% in assay [7], 87.2% in assay [8], 79.3% in assay [9] and 88% in [10].
With `Cc1ccc(C2Oc3ccccc3C3CC(c4cccs4)=NN32)cc1` (stereo not given), the growth was 93.4% in [1]; 84.7% in [2]; 91.5% in [3]; 105% in assay [4]; 101% in assay [5]; 81.7% in assay [6]. Besides, the growth in assay [7] was 88.7%; in [8], 103%; in [9] it was 99.8%; in [10] it was 104%.
With `COc1ccc(C(=O)c2sc3nc(C)cc(C)c3c2N)cc1OC`, the growth is 74.3% in assay [1]; 89.8% in [2]; 87.9% in assay [3]; 53.4% in assay [4]; 67.6% in assay [5]; 89.7% in assay [6]. Besides, the growth in assay [7] is -13.1% (active); in [8] it was 60%; in [9], 99.5%; in assay [10], 102%.
With `COc1ccc(-c2nc3ccc(-c4nc5ccc(N6CCN(c7ccncc7)CC6)cc5[nH]4)cc3[nH]2)cc1OC`, the growth in [1] was 36.9%; in [2], 46%; in assay [3], 81.2%; in assay [4], 61%; in assay [5], 83.5%; in assay [6], 57.8%. Also, the growth in assay [7] was -58% (active); in assay [8], 80.7%; in [9] it was 76.4%; in assay [10] it was 13.3%.
